Measurements reported in PubChem BioAssay AID1038 (National Center for Advancing Translational Sciences (NCATS), 2008).
Inconclusive results are not listed. Calls of active or inactive are those of the source. The call rests on the fitted dose curve.

test: Normal 1 Cell Viability Secondary Assay for qHTS Assay for Epigenetic Modulators; settings: Normal 1 bronchial epithelial viability, MTS, 4 d
Excerpt: NIH Molecular Libraries Screening Centers Network [MLSCN] NIH Chemical Genomics Center [NCGC] MLSCN Grant: 1 X01 MH079860-01 Assay Provider: Elisabeth D. Martinez, University of Texas SW Medical Center NCGC Assay Overview: This secondary assay characterizes selected actives identified in the qHTS of the Locus Derepression (LDR) assay (PubChem AID 597). The LDR assay detects the derepression of a GFP reporter that is stably integrated in a region of the genome of murine c127i mammary cells that is presumably silenced. Compounds that cause derepression of the locus to express GFP are identified by enumerating GFP positive cells using a laser-scanning microplate cytometer. Selected LDR actives were assayed for killing of Normal 1, a patient-derived normal bronchial epithelial line matched to NSCLC 1, a nonsmall cell lung carcinoma line from the same patient. The Normal 1 line assays the cytoxicity of test compounds on normal lung cells. Normal 1 cell viability was measured using Cell Titer 96 AQueous One (Promega), an assay which detects the ability of metabolically active cells to reduce a tetrazolium salt substrate (MTS), into a soluble formazan product that can be measured by colorimetry.
NCGC Assay Protocol Summary Normal 1 cells were plated in 96-well flat bottom tissue culture dishes (Corning) and grown overnight at 37 C and 5% CO2, then treated with compounds, incubated 4 days, and assayed for viability using the Cell Titer 96 AQueous One kit (Promega) according to the manufacturer's protocol. Absorbance at 490 nm and 650 nm (reference) was measured by a Spectra Max (Molecular Devices). Data were normalized to the untreated control (100% viability). Each cell line was tested in one or two independent assays, each containing 4 or 8 replicates. For further details, see R.L. Johnson, W. Huang, A. Jadhav, C.P. Austin, J. Inglese, E.D. Martinez, A Quantitative High-Throughput Screen Identifies Potential Epigenetic Modulators of Gene Expression, Analytical Biochemistry (2007), doi: 10.1016/j.ab.2007.12.028

Row | SMILES | Potency | outcome
1 | O=Nc1ccc(O)c2ncccc12 | 3000 nM (active) | –
2 | CC(C)C(=O)NC(c1ccco1)c1cc([N+](=O)[O-])c2cccnc2c1O (configuration not stated) | 800 nM (active) | –
3 | O=C(CSc1cccc2cccnc12)NCc1ccccc1 | – | inactive
4 | CN1C(=S)SC(c2ccccc2)N(C)C1c1ccccc1 (configuration not stated) | – | inactive
5 | CC(/C=C/C(=O)NO)=C\[C@@H](C)C(=O)c1ccc(N(C)C)cc1 | 200 nM (active) | –
6 | CC(C)C(=O)NC(c1ccc(N(C)C)cc1)c1ccc2cccnc2c1O (configuration not stated) | 6000 nM (active) | –
7 | CC(C)C(=O)NC(c1ccco1)c1ccc2cccnc2c1O (configuration not stated) | 9000 nM (active) | –
